Screening data: PubChem BioAssay, National Center for Advancing Translational Sciences (NCATS)
Lassa entry inh: inhibitors of Lassa virus binding or cell entry. Potency, µM (series often up to 37.9 µM), for inactives: top-dose activity change, negative = inhibition, most hits filed as inhibitors. 1.2% of 300,000 active. Lassa virus pseudotype entry inhibition, cell reporter; calls by dose curve; tested in HEK293 cells; note: potency is the fitted concentration of half-maximal effect; nearly all actives have a fitted effect of over 50% in size
FMDV antiviral: antivirals against foot and mouth disease virus; FMDV antiviral cell-based qHTS; 1.2% of 410,000 active; Potency, µM (series often up to 57.9 µM), inactives show top-dose activity change, negative = inhibition, usual class: inhibitors; calls by dose curve; tested in HEK293T cells; note: read-out not given here; potency is the fitted concentration of half-maximal effect; nearly all actives have a fitted effect of over 45% in size
HCMV antiviral: inhibitors of human cytomegalovirus | HFF cells, HCMV-luciferase reporter, 72 h; active compounds read low | activity change, negative = inhibition, % at 57.5 µM | 4.5% of 410,000 active; in the data active = activity change below about -60%; inconclusive = no clear call, values can overlap the other calls; inactive = above about -39%
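Inhibition of viral replication was scored as loss of reporter luminescence in HFFs infected with HCMV-luciferase (MOI 1 PFU/cell) for 72 h; compounds tested at 2 doses, normalized to buffer and Salinomycin controls.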
HCV inhibitor: blocks hepatitis C virus. Huh7.5.1 HCVcc-Cre infection, luciferase reporter, 44 h. Potency, µM (highest dose often 41.8 µM), for the others: at the highest dose activity change, negative = inhibition, usual class: inhibitors. 3.4% of 340,000 active; active = well fitted inhibition curve with a large enough effect; inconclusive = small, poorly fitted or top-dose-only effect, or another doubt; inactive = no such curve, though single readings can be large or run the other way; note: potency is the fitted concentration of half-maximal effect
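Luciferase read-out (15 sec integration) after a 15 min room-temperature substrate step quantifies HCVcc-Cre infection. Cells, 1,000 per well, had compound added 4 h post-plating, then virus at ~0.5 moi, and were cultured 44 h.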
MARV entry inh: Marburg virus entry inhibition; Marburg virus pseudotyped entry inhibition, cell reporter; Potency, µM (series often up to 37.8 µM), inactives show at the highest dose activity change, negative = inhibition, usual class: inhibitors; 1.8% of 300,000 active; AID 540276; calls by dose curve; tested in HEK293 cells; note: potency is the fitted concentration of half-maximal effect
* hit, by the source's call; ? = inconclusive; / = no result shown; [ ] = remark or other dose. A selection: hits, their analogues and other compounds. The true share with any hit is near 7.9%. % is set by controls: 0 for no effect and ±100 for the full control effect.

SMILES | Lassa entry inh | FMDV antiviral | HCMV antiviral | HCV inhibitor | MARV entry inh
COc1ccccc1N(CC(=O)NCCc1ccccc1)C(=O)CCC(=O)Nc1cc(C)ccn1 | / | -4.9% | 1.3 | -15.8% | -13.6%[46.1 µM]
COc1ccc(F)cc1S(=O)(=O)n1nc(C)cc1C | ? | -6.0% | 18.7 | -3.1% | 2.8%[46.1 µM]
CC(CCN1CCCCc2nc(C)c(C)cc21)=NOC[C@@H](O)[C@H]1O[C@@H]2OC(C)(C)O[C@H]2[C@@H]1O | ? | / | / | / | 18.5%[14.2 µM]
COc1ccc2[nH]cc(/C=N/NS(=O)(=O)c3ccc(C)cc3)c2c1 | / | -21.2% | -64.5* | 11.2µM* | /
NS(=O)(=O)c1ccc(NC(=O)c2ccc3c(c2)CCN3S(=O)(=O)c2ccccc2)cc1 | -15.1%[46.1 µM] | -29.7% | ? | 31.6µM* | -2.7%[46.1 µM]
O=c1cc2nc(-c3ccccc3F)nc(SCc3ccc(Br)cc3)n2[nH]1 | ? | -23.2% | -21.9 | / | /
O=C(CCNC(=O)OCC1c2ccccc2-c2ccccc21)NOCc1ccccc1 | / | -11.3% | -77.0* | -7.9% | /
CCCN(Cc1ccc(N(CC)CC)cc1)CC1CC1 | -21.5% | / | -66.2* | 10µM* | ?
Cc1ccc(C2c3[nH]c4ccccc4c3CCN2C(=O)c2ccc(N(C)C)cc2)cc1 (stereo not given) | ? | -17.5% | 64.0 | / | /
Cc1ccc(S(=O)(=O)/C(C#N)=C/c2ccccc2OCc2ccccc2)cc1 | ? | 11.7% | -68.9* | 21.1% | ?
COC(=O)[C@H]1[C@@H](c2cccc(C(F)(F)F)c2)NC(=O)N(Cc2ccccc2)[C@@H]1C | / | / | / | / | 25.5%[14.2 µM]
CCOC(=O)CN1C(=O)N[C@@H](c2ccccc2)[C@H](C(C)=O)[C@H]1C | / | -1.1% | -102.6* | 17.2% | 2.0%[14.2 µM]
Cc1ccc2nc(CN3CCN(C(=O)Nc4cccc(C)c4C)CC3)oc2c1 | 4.1%[46.1 µM] | -23.2% | -7.5 | / | /
c1ccc2c(c1)nc(NCc1ccc3c(c1)OCO3)n2CCN1CCOCC1 | 6.9% | -17.1% | -7.0 | 30.5% | -10.1%
Cc1ccc(-c2cc(C(=O)N3CCN(S(=O)(=O)c4ccc(Br)cc4)CC3)[nH]n2)cc1C | -4.4%[46.1 µM] | -6.4% | ? | / | /
S=C(Nc1ccc(Cl)cc1)NC1CC2CCC(C1)N2Cc1ccccc1 (stereo not given) | 0.1% | -25.5% | ? | ? | ?
COc1ccc2oc(C(=O)NCCc3ccccc3)c(C)c2c1 | 0.891µM* | -49.9% | -18.6 | 5.8% | ?
O=C(CN1CCOCC1)Nc1nc(-c2ccc3c(c2)CCN3S(=O)(=O)c2ccccc2)cs1 | ? | 22.4µM* | -88.4* | 3.55µM* | ?
CCOc1cccc2sc(NC(=O)c3ccc(S(=O)(=O)N4CCCCC4)cc3)nc12 | 16.8%[46.1 µM] | ? | -8.1 | / | /
CCN(NC(=O)C(O)(c1ccccc1)c1ccccc1)C(=O)c1ccccc1 | 0.1% | 0.0% | -5.4 | -4.1% | 4.5%
Cc1ccc(C)c(N2CCN(C(=O)C3CCN(c4nc(-c5ccc(C(C)C)cc5)no4)CC3)CC2)c1 | ? | ? | -63.2* | / | /
O=S(=O)(N/N=C/c1ccccc1OCc1ccc(Cl)cc1)c1ccccc1 | -12.1% | 61.8% | -83.4* | ? | ?
CCOC(=O)C1CCN(c2ncnc3c2c(-c2ccccc2)cn3-c2ccccc2)CC1 | ? | -29.4% | -38.2 | 10µM* | ?
Cc1c(OCC(=O)N[C@@H](Cc2c[nH]c3ccccc23)C(=O)O)ccc2c1oc(=O)c1ccccc12 | / | -13.7% | -38.6 | -16.1% | /
COCCCNC(=O)CCCn1c(SCC(=O)c2ccc(Br)cc2)nc2c(sc3ccccc32)c1=O | 11.6%[46.1 µM] | -0.5% | 0.3 | / | -3.5%[46.1 µM]
SMILES | Lassa entry inh | FMDV antiviral | HCMV antiviral | HCV inhibitor | MARV entry inh
CCCc1cc(NC(=O)COC(=O)c2ccc(O)cc2O)n(-c2ccccc2)n1 | / | ? | 0.0 | 11.2µM* | /
CCN(CC)CCCC(C)NC(=O)c1c(NC(=O)c2ccccc2)sc2c1CCCC2 (stereo not given) | / | 10.3% | -27.3 | 10µM* | /
CC(C)N1CCc2c(sc(NC(=O)c3ccc(S(=O)(=O)N4CCOCC4)cc3)c2C(N)=O)C1 | / | -5.8% | -7.7 | -2.5% | /
Cc1nc2ccccc2c(=O)n1N(c1ccccc1)c1ccccc1 | / | -17.7% | -68.0* | ? | /
COc1ccc(OC)c2sc(NC(=O)C3=COCCO3)nc12 | / | -19.6% | 17.8 | 11.2µM* | /
COc1ccccc1NC(=O)c1cccc(S(=O)(=O)N2CCN(Cc3ccccc3)CC2)c1 | ? | -29.2% | -8.2 | 10µM* | -17.1%[46.1 µM]
Nc1ncnc2c1[nH]c(=O)n2C1OC(CO)C(O)C1O (stereo not given) | / | -2.7% | / | / | /
C[C@@H]1CN=C(Nc2ccc(N(C)C)cc2)S1 | / | / | / | / | 7.8%
COC(=O)C1=C(c2cccc(OCc3ccccc3)c2)C[C@@H]2CC[C@H]1N2C(=O)NCc1ccc(N(C)C)cc1 | / | -12.6% | -19.2 | 12.6µM* | /
Cc1cccc(NC(=O)Cn2cc(C(=O)c3ccccc3)c3ccccc32)c1C | 0.4%[46.1 µM] | ? | -66.6* | / | ?
C[C@@H]1CN([C@@H](C)CO)C(=O)c2cc(NS(=O)(=O)c3ccc(F)cc3)ccc2O[C@@H](C)CCCCO[C@H]1CN(C)C(=O)NC1CCCCC1 | / | -24.1% | -85.7* | / | /
O=C(NCCNc1ccnc2cc(Cl)ccc12)c1ccccc1F | / | ? | -61.7* | 12.6µM* | /
CCN(C(=O)CSc1nc2ccccc2nc1Cc1ccc(F)cc1)c1cccc(C)c1 | ? | -27.5% | 1.5 | / | /
Cc1oc(-c2ccccc2)cc1C(=O)NCc1ccncc1 | / | -25.8% | 15.3 | -16.0% | /
CCCCC(=O)OCc1cc(=O)n2nc(C3CCCCC3)sc2n1 | 27.2%[46.1 µM] | 9.9% | -1.9 | / | /
COc1ccc(C(=O)NCc2nc(-c3cccc(NC(=O)c4ccc(C)s4)c3)oc2C)cc1 | / | 8.9% | / | / | /
COC(=O)[C@H]1[C@H]2C[C@@H]3c4[nH]c5cc(OC)ccc5c4CCN3C[C@H]2C[C@@H](OC(=O)c2cc(OC)c(OC)c(OC)c2)[C@@H]1OC | 7.3µM* | -17.5% | 22.5 | ? | 10.3µM*
COc1ccccc1C(=O)NCCC(=O)Nc1ccc(S(=O)(=O)N2CC(C)CC(C)C2)cc1 (stereo not given) | / | 10.8% | -24.8 | ? | /
Cc1cc(-n2c(C)c3c(C)nnc(C)c3c2C)ccc1N | 7.2% | -17.6% | -61.8* | -75.8% | 16.7%[14.2 µM]
CCCCC(=O)Nc1ccc(C(=O)OC2CCCCC2)cc1 | ? | -16.4% | -95.9* | ? | -8.6%[46.1 µM]
O=C1C=C(O)CC2(CCCCC2)C1 | / | -18.2% | / | / | /
O=C(CCCN1C(=O)/C(=C/c2ccccc2Cl)SC1=S)N1CCCC1 | / | ? | -109.0* | ? | /
COc1ccc(N2CCN(C(=O)c3cccc(S(=O)(=O)N4CCc5ccccc54)c3)CC2)cc1 | ? | -6.4% | -8.4 | ? | ?
